Over roughly 9,900 sequences, “r (bound/input frequency ratio)” has its median near 0.7; the highest 2% begin near 6.5. What follows is part of a selection rich in the highest values, with near analogues and random picks from the rest.
B1: ENSMUSG00000028439.73|Fam219a|190:194 (ssRNA)
RNA: GGGAGUUCUACAGUCCGACGAUCGCUUCGAUAUCCGCAUGCUAGUAAGCGUUGGGUGAAGGGAUCACAGGGCCGGAAGGUUGGCCCCAGCCAGUGAAGCCAUGAAUCCCCCCCAAGCCCGGCUUGGAAAGGAAGGAAAGGGGUUUUGAGAAGAAAAGGAUCCAAGCAAUGGGGGCAGUUCUCACACCUCAGAGCCCCUCUCCCCAAACCCUGUGCCAGCCCAUAUACCUAUUACACAUUUCCCCUCAUCUCCAGAUGGGAAGCCUGGCAGCGCUGUCCAAAGGGAUACUGUCUCUCCAUUAGACUCUUGCGGUCGCACUAGUGUGGAAUUCUCGGGUGUCAAGG
B2: ENSMUSG00000028439.186|Fam219a (ssRNA)
RNA: GGGAGUUCUACAGUCCGACGAUCGCUUCGAUAUCCGCAUGCUAUAUGUGUGUGCGUGUGUGUGUGUGUGUGUUGUACCCGAGUGUGUGUUGAGCCUAUCUGUCCAGGGAACCAGAUUGGUGUCCGAGAUGAGGAAAUGGCUGUGGCCUGGGAAAUCAGUGAGAGGCCGCUUGGGAAUGAGAAUGCAGUGGACUGAAAGCACAGCCUGGCCAUCUGGAACCUGGGUUCUGGUCCCAGCCUCGGCAUUCUCCCUGAGCUCCUAAGCAAUUCCCAGGCUUCUCUAGGGCUUCAGUUCUCACAACUGCUCUUGCGGUCGCACUAGUGUGGAAUUCUCGGGUGUCAAGG
B3: ENSMUSG00000028439.185|Fam219a (ssRNA)
RNA: GGGAGUUCUACAGUCCGACGAUCGCUUCGAUAUCCGCAUGCUAUGUGUGUAUGUGUGUGCGUGUGUGUGUGUGUGUGUUGUACCCGAGUGUGUGUUGAGCCUAUCUGUCCAGGGAACCAGAUUGGUGUCCGAGAUGAGGAAAUGGCUGUGGCCUGGGAAAUCAGUGAGAGGCCGCUUGGGAAUGAGAAUGCAGUGGACUGAAAGCACAGCCUGGCCAUCUGGAACCUGGGUUCUGGUCCCAGCCUCGGCAUUCUCCCUGAGCUCCUAAGCAAUUCCCAGGCUUCUCUAGGGCUUCAGUUCUCACUCUUGCGGUCGCACUAGUGUGGAAUUCUCGGGUGUCAAGG
B4: ENSMUSG00000028439.189|Fam219a (ssRNA)
RNA: GGGAGUUCUACAGUCCGACGAUCGCUUCGAUAUCCGCAUGCUAUGUGUGUGUGUUGUACCCGAGUGUGUGUUGAGCCUAUCUGUCCAGGGAACCAGAUUGGUGUCCGAGAUGAGGAAAUGGCUGUGGCCUGGGAAAUCAGUGAGAGGCCGCUUGGGAAUGAGAAUGCAGUGGACUGAAAGCACAGCCUGGCCAUCUGGAACCUGGGUUCUGGUCCCAGCCUCGGCAUUCUCCCUGAGCUCCUAAGCAAUUCCCAGGCUUCUCUAGGGCUUCAGUUCUCACAACUGGAAAAUAAAGAGUAGCUGCUCUUGCGGUCGCACUAGUGUGGAAUUCUCGGGUGUCAAGG
B5: ENSMUSG00000061578.502|Ksr2|17:22;189:195 (ssRNA)
RNA: GGGAGUUCUACAGUCCGACGAUCGCUUCGAUAUCCGCAUGCUAAGUGCUGGGAUUAAAGCACACAACCACCAUUGCAAUCUUGAACUCUUGACCAAUAGAAAUCCUAGACUAGUGUUGCUAGGCAACUGACUGUAUUCAGGACACCCAGGGUGGGAGGUGGAUGGAGCUCUUGCCUAACACACACCAAGCCCCAAGUUCCAUCCCCAGUCCCACACAAACCAGAUAUGAUGCACACACCCUAUGUCCCCCACACACGAGAGAGCUGGAGGCAGGAGGAUCAGAAGUUCAGGGCCAUCCUUAAUCUCUUGCGGUCGCACUAGUGUGGAAUUCUCGGGUGUCAAGG
B6: ENSMUSG00000028439.185|Fam219a|1:16;18:35;45:52 (ssRNA)
RNA: GGGAGUUCUACAGUCCGACGAUCGCUUCGAUAUCCGCAUGCUAACACACAUACACACACCCACACACACACACACACAUGUACCCGACACACACAUGAGCCUAUCUGUCCAGGGAACCAGAUUGGUGUCCGAGAUGAGGAAAUGGCUGUGGCCUGGGAAAUCAGUGAGAGGCCGCUUGGGAAUGAGAAUGCAGUGGACUGAAAGCACAGCCUGGCCAUCUGGAACCUGGGUUCUGGUCCCAGCCUCGGCAUUCUCCCUGAGCUCCUAAGCAAUUCCCAGGCUUCUCUAGGGCUUCAGUUCUCACUCUUGCGGUCGCACUAGUGUGGAAUUCUCGGGUGUCAAGG
B7: ENSMUSG00000028439.187|Fam219a (ssRNA)
RNA: GGGAGUUCUACAGUCCGACGAUCGCUUCGAUAUCCGCAUGCUAUGUGCGUGUGUGUGUGUGUGUGUUGUACCCGAGUGUGUGUUGAGCCUAUCUGUCCAGGGAACCAGAUUGGUGUCCGAGAUGAGGAAAUGGCUGUGGCCUGGGAAAUCAGUGAGAGGCCGCUUGGGAAUGAGAAUGCAGUGGACUGAAAGCACAGCCUGGCCAUCUGGAACCUGGGUUCUGGUCCCAGCCUCGGCAUUCUCCCUGAGCUCCUAAGCAAUUCCCAGGCUUCUCUAGGGCUUCAGUUCUCACAACUGGAAAAUCUCUUGCGGUCGCACUAGUGUGGAAUUCUCGGGUGUCAAGG
B8: ENSMUSG00000061578.501|Ksr2|23:28;195:201 (ssRNA)
RNA: GGGAGUUCUACAGUCCGACGAUCGCUUCGAUAUCCGCAUGCUACUCCCAAGUGCUGGGAUUAAAGCACACAACCACCAUUGCAAUCUUGAACUCUUGACCAAUAGAAAUCCUAGACUAGUGUUGCUAGGCAACUGACUGUAUUCAGGACACCCAGGGUGGGAGGUGGAUGGAGCUCUUGCCUAACACACACCAAGCCCCAAGUUCCAUCCCCAGUCCCACACAAACCAGAUAUGAUGCACACACCCUAUGUCCCCCACACACGAGAGAGCUGGAGGCAGGAGGAUCAGAAGUUCAGGGCCAUCCUCUUGCGGUCGCACUAGUGUGGAAUUCUCGGGUGUCAAGG
B9: ENSMUSG00000028439.188|Fam219a (ssRNA)
RNA: GGGAGUUCUACAGUCCGACGAUCGCUUCGAUAUCCGCAUGCUAUGUGUGUGUGUGUGUGUUGUACCCGAGUGUGUGUUGAGCCUAUCUGUCCAGGGAACCAGAUUGGUGUCCGAGAUGAGGAAAUGGCUGUGGCCUGGGAAAUCAGUGAGAGGCCGCUUGGGAAUGAGAAUGCAGUGGACUGAAAGCACAGCCUGGCCAUCUGGAACCUGGGUUCUGGUCCCAGCCUCGGCAUUCUCCCUGAGCUCCUAAGCAAUUCCCAGGCUUCUCUAGGGCUUCAGUUCUCACAACUGGAAAAUAAAGAGCUCUUGCGGUCGCACUAGUGUGGAAUUCUCGGGUGUCAAGG
B10: ENSMUSG00000061578.500|Ksr2|29:34;201:207 (ssRNA)
RNA: GGGAGUUCUACAGUCCGACGAUCGCUUCGAUAUCCGCAUGCUACUCUGCCUCCCAAGUGCUGGGAUUAAAGCACACAACCACCAUUGCAAUCUUGAACUCUUGACCAAUAGAAAUCCUAGACUAGUGUUGCUAGGCAACUGACUGUAUUCAGGACACCCAGGGUGGGAGGUGGAUGGAGCUCUUGCCUAACACACACCAAGCCCCAAGUUCCAUCCCCAGUCCCACACAAACCAGAUAUGAUGCACACACCCUAUGUCCCCCACACACGAGAGAGCUGGAGGCAGGAGGAUCAGAAGUUCAGGCUCUUGCGGUCGCACUAGUGUGGAAUUCUCGGGUGUCAAGG
B11: ENSMUSG00000028439.184|Fam219a|6:22;24:41;51:58 (ssRNA)
RNA: GGGAGUUCUACAGUCCGACGAUCGCUUCGAUAUCCGCAUGCUAUGUGCCACACACAUACACACACCCACACACACACACACACAUGUACCCGACACACACAUGAGCCUAUCUGUCCAGGGAACCAGAUUGGUGUCCGAGAUGAGGAAAUGGCUGUGGCCUGGGAAAUCAGUGAGAGGCCGCUUGGGAAUGAGAAUGCAGUGGACUGAAAGCACAGCCUGGCCAUCUGGAACCUGGGUUCUGGUCCCAGCCUCGGCAUUCUCCCUGAGCUCCUAAGCAAUUCCCAGGCUUCUCUAGGGCUUCAGCUCUUGCGGUCGCACUAGUGUGGAAUUCUCGGGUGUCAAGG
B12: ENSMUSG00000028439.187|Fam219a|6:23;33:40 (ssRNA)
RNA: GGGAGUUCUACAGUCCGACGAUCGCUUCGAUAUCCGCAUGCUAUGUGCCACACACACACACACACAUGUACCCGACACACACAUGAGCCUAUCUGUCCAGGGAACCAGAUUGGUGUCCGAGAUGAGGAAAUGGCUGUGGCCUGGGAAAUCAGUGAGAGGCCGCUUGGGAAUGAGAAUGCAGUGGACUGAAAGCACAGCCUGGCCAUCUGGAACCUGGGUUCUGGUCCCAGCCUCGGCAUUCUCCCUGAGCUCCUAAGCAAUUCCCAGGCUUCUCUAGGGCUUCAGUUCUCACAACUGGAAAAUCUCUUGCGGUCGCACUAGUGUGGAAUUCUCGGGUGUCAAGG
B13: ENSMUSG00000028439.184|Fam219a (ssRNA)
RNA: GGGAGUUCUACAGUCCGACGAUCGCUUCGAUAUCCGCAUGCUAUGUGCGUGUGUGUAUGUGUGUGCGUGUGUGUGUGUGUGUGUUGUACCCGAGUGUGUGUUGAGCCUAUCUGUCCAGGGAACCAGAUUGGUGUCCGAGAUGAGGAAAUGGCUGUGGCCUGGGAAAUCAGUGAGAGGCCGCUUGGGAAUGAGAAUGCAGUGGACUGAAAGCACAGCCUGGCCAUCUGGAACCUGGGUUCUGGUCCCAGCCUCGGCAUUCUCCCUGAGCUCCUAAGCAAUUCCCAGGCUUCUCUAGGGCUUCAGCUCUUGCGGUCGCACUAGUGUGGAAUUCUCGGGUGUCAAGG

These binders were tested against TDP-43 (Homo sapiens, UniProt Q13148 1-414) (assay: RNA Bind-n-Seq with designed 260-mer pool; 25 mM Tris-HCl, 150 mM KCl, 3 mM MgCl2, BSA (printed 500 mg/mL), 20 units/mL SUPERase IN; pH not stated; 500 nM RNA pool, 1 h, 4 C; TDP-43 5, 50, 500 nM; high values mean tight binding). Conditions: protein: recombinant; tags: SBP (GST cleaved off with PreScission; pGEX-GST-SBP).
TDP-43, sequence (Q13148 whole entry): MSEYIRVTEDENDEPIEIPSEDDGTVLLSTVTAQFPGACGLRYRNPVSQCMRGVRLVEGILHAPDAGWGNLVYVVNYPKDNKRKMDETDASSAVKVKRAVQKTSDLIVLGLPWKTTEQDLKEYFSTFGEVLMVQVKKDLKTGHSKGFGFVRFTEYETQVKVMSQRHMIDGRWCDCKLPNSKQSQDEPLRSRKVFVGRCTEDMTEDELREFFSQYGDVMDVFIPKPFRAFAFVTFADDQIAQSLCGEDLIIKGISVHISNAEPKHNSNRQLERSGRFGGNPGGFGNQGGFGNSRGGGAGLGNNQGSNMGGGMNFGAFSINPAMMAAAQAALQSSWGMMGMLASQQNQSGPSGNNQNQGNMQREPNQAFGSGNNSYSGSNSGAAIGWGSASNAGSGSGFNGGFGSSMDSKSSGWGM
Summary of the method: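 The incubation lasted 1 h at 4 °C and used 500 nM of an in vitro-transcribed 260-nt 3′ UTR oligo pool with recombinant SBP-tagged TDP-43 at 5, 50 or 500 nM immobilized on streptavidin beads. It took place in 25 mM Tris-HCl, 150 mM KCl, 3 mM MgCl2, BSA and SUPERase IN. Bound RNA was washed, eluted with biotin, converted to cDNA, PCR-amplified and sequenced to give R, each oligo's normalized abundance in the bound sample divided by that in input. Two independent protein batches provided the duplicates.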

Row | Binder | binding signal
1 | B1 | 0.449 R (bound/input frequency ratio)
2 | B2 | 6.13 R (bound/input frequency ratio)
3 | B3 | 7.73 R (bound/input frequency ratio)
4 | B4 | 1.86 R (bound/input frequency ratio)
5 | B5 | 3.46 R (bound/input frequency ratio)
6 | B6 | 2.5 R (bound/input frequency ratio)
7 | B7 | 6.68 R (bound/input frequency ratio)
8 | B8 | 6.59 R (bound/input frequency ratio)
9 | B9 | 4.17 R (bound/input frequency ratio)
10 | B10 | 3.25 R (bound/input frequency ratio)
11 | B11 | 2.43 R (bound/input frequency ratio)
12 | B12 | 1.44 R (bound/input frequency ratio)
13 | B13 | 7.33 R (bound/input frequency ratio)
